We go through 15 sequences from PMC3218832.

Some targets named below: RELARELA (p65 homodimer) (Homo sapiens, UniProt Q04206 1-307); p50p50 homodimer (Homo sapiens, UniProt P19838 7-356); RELB subunit;p50 subunit (Homo sapiens;Homo sapiens, UniProt Q01201;P19838 120-401;7-356).
Holding throughout (assay): protein binding microarray; high values mean tight binding
Holding throughout (settings): dsDNA, one strand shown

The target in the next experiment is T1, p52p52 homodimer (Homo sapiens, UniProt Q00653 4-332).
T1 sequence: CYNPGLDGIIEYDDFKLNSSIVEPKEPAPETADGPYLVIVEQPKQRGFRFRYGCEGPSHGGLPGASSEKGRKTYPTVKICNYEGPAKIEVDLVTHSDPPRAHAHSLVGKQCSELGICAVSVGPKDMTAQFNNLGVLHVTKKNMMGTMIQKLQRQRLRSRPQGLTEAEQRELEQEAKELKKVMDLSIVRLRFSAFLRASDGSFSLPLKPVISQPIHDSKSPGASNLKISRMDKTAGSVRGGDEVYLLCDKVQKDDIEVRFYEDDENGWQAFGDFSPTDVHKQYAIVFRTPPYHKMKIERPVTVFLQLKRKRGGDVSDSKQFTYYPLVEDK

Experiment [1] addresses RELA (p65) subunit of heterodimer;p50 subunit (Homo sapiens;Homo sapiens, UniProt Q04206;P19838 1-307;7-356).
In experiment [2] the target is RELA (p65) subunit of heterodimer;p52 subunit (Homo sapiens;Homo sapiens, UniProt Q04206;Q00653 1-307;4-332).
For the next experiment, the target named is T2, RELB subunit;p52 subunit (Homo sapiens;Homo sapiens, UniProt Q01201;Q00653 120-401;4-332).
T2 sequence 1: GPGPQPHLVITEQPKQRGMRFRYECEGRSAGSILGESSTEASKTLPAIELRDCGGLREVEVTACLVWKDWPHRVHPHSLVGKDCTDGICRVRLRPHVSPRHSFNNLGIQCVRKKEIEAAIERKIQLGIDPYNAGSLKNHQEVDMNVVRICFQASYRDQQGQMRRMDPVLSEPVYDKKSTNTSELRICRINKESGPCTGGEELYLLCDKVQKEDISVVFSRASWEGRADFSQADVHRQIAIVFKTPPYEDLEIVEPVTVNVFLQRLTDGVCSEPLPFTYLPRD
T2 sequence 2: T1 sequence

For experiment [3], the target named is C-Rel subunit;p50 subunit (Homo sapiens;Homo sapiens, UniProt Q04864;P19838 1-285;7-356).
Experiment [4] deals with T3, C-Rel subunit;p52 subunit (Homo sapiens;Homo sapiens, UniProt Q04864;Q00653 1-285;4-332).
T3 sequence 1: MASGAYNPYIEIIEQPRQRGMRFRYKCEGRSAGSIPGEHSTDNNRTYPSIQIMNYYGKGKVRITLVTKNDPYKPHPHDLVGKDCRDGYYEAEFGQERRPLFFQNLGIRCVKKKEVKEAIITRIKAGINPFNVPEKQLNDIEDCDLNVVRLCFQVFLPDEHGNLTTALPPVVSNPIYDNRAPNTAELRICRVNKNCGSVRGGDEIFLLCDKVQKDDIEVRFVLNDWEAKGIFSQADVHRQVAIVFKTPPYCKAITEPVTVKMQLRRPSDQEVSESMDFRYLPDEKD
T3 sequence 2: T1 sequence

Sequence of RELA (p65) subunit of heterodimer;p50 subunit (Q04206 1-307, chain 1 of 2): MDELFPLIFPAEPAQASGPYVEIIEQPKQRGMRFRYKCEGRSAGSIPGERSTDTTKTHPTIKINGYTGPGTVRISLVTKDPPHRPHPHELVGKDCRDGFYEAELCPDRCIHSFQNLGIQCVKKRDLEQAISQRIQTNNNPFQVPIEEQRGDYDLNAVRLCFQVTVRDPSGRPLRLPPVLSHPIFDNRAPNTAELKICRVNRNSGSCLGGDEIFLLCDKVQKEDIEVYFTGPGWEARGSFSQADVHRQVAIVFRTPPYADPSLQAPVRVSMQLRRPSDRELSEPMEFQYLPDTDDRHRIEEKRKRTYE
Sequence of RELA (p65) subunit of heterodimer;p50 subunit (P19838 7-356, chain 2 of 2): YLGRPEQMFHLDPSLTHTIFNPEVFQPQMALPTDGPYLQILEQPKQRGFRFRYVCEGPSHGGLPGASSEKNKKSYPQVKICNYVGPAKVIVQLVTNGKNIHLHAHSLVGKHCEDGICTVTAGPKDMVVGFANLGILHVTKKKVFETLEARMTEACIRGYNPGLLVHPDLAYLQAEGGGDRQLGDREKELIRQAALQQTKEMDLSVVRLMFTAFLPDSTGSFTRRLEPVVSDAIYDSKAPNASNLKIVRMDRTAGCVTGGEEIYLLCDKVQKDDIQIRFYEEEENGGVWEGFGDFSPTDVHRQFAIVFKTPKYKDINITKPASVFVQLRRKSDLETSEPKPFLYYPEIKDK
Sequence of RELARELA (p65 homodimer) (Q04206 1-307): as the sequence (Q04206 1-307, chain 1 of 2) above
Sequence of p50p50 homodimer (P19838 7-356): as the sequence (P19838 7-356, chain 2 of 2) above

On to GAGTATCCCCT, for which the binding signal in the experiment with RELARELA (p65 homodimer) is 0.0376 z-score; in the experiment with p50p50 homodimer, 1.26 z-score; in the experiment with p52p52 homodimer it was 1.26 z-score; in experiment [1] it was 1.29 z-score; in experiment [2], 1.26 z-score; in the experiment with RELB subunit;p50 subunit, 1.28 z-score. Moreover, the binding signal in the experiment with RELB subunit;p52 subunit is 1.35 z-score; in experiment [3], 0.928 z-score; in experiment [4], 0.943 z-score.
For GAGTATATCCT, the binding signal with RELARELA (p65 homodimer) is -0.264 z-score; with p50p50 homodimer it was -1.06 z-score; with p52p52 homodimer, -0.578 z-score; in experiment [1], -0.876 z-score; in experiment [2] it was -0.768 z-score; with RELB subunit;p50 subunit, -1 z-score. For the same sequence, the results for the binding signal (with RELB subunit;p52 subunit; in [3]; in [4]) were -0.866 z-score, -1.36 z-score and -0.891 z-score, respectively.
As for CAAGAACCCCC, the binding signal in the experiment with RELARELA (p65 homodimer) was -0.244 z-score; in the experiment with p50p50 homodimer it was 1.28 z-score; with p52p52 homodimer it was 1.21 z-score; in experiment [1] it was 1.6 z-score; in experiment [2], 1.28 z-score; with RELB subunit;p50 subunit, 1.46 z-score. Further, the binding signal in the experiment with RELB subunit;p52 subunit is 1.32 z-score; in experiment [3], 1.04 z-score; in experiment [4], 0.879 z-score.
As to AGGTTGGCCCC, the binding signal with RELARELA (p65 homodimer) was -0.789 z-score; in the experiment with p50p50 homodimer, -0.369 z-score; with p52p52 homodimer, -0.374 z-score; in experiment [1] it was -0.277 z-score; in [2] it was -0.287 z-score; with RELB subunit;p50 subunit, -0.0488 z-score. Besides, the binding signal is -0.238 z-score in the experiment with RELB subunit;p52 subunit, -0.00473 z-score in [3] and 0.0517 z-score in experiment [4].
In the case of CGAAGACTCCC, the binding signal in the experiment with RELARELA (p65 homodimer) is -0.527 z-score; with p50p50 homodimer, -0.307 z-score; with p52p52 homodimer it was -0.407 z-score; in experiment [1], -0.172 z-score; in experiment [2], -0.618 z-score; with RELB subunit;p50 subunit, -0.262 z-score. Further, the binding signal was -0.747 z-score with RELB subunit;p52 subunit, -0.657 z-score in experiment [3] and -0.571 z-score in experiment [4].
In the case of CAGTGGGTCCT, the binding signal in the experiment with RELARELA (p65 homodimer) is -0.388 z-score; in the experiment with p50p50 homodimer it was -1.79 z-score; with p52p52 homodimer it was -0.509 z-score; in [1], -1.1 z-score; in experiment [2], -0.79 z-score; with RELB subunit;p50 subunit it was -0.698 z-score. The binding signal with RELB subunit;p52 subunit was -0.708 z-score; in experiment [3] it was -1.36 z-score; in experiment [4], -1.08 z-score.
GAATTCCTCCC: the binding signal with RELARELA (p65 homodimer) was 0.897 z-score; with p50p50 homodimer, -0.0187 z-score; in the experiment with p52p52 homodimer, -0.00969 z-score; in experiment [1] it was 0.17 z-score; in [2], 0.0178 z-score; in the experiment with RELB subunit;p50 subunit, -0.14 z-score. Further, the binding signal with RELB subunit;p52 subunit was -0.0714 z-score; in experiment [3] it was 0.325 z-score; in experiment [4], 0.177 z-score.
With GGATTAGCCCC, the binding signal in the experiment with RELARELA (p65 homodimer) turned out to be 0.514 z-score; with p50p50 homodimer it was 0.405 z-score; with p52p52 homodimer, 0.296 z-score; in experiment [1], 0.431 z-score; in [2], 0.293 z-score; with RELB subunit;p50 subunit, 0.211 z-score. For the same sequence, the values for the binding signal (with RELB subunit;p52 subunit; in [3]; in experiment [4]) were 0.414 z-score, 0.535 z-score and 0.373 z-score, respectively.
On to GAATTGTTCCT, for which the binding signal is 0.0616 z-score with RELARELA (p65 homodimer); -1.38 z-score in the experiment with p50p50 homodimer; -0.497 z-score with p52p52 homodimer; -0.672 z-score in experiment [1]; -0.721 z-score in experiment [2]; -1.09 z-score with RELB subunit;p50 subunit. Besides, the binding signal with RELB subunit;p52 subunit was -0.587 z-score; in experiment [3], -0.937 z-score; in experiment [4], -0.574 z-score.
GAGTTGTTCCC: the binding signal was 0.34 z-score with RELARELA (p65 homodimer); -0.415 z-score with p50p50 homodimer; -0.231 z-score in the experiment with p52p52 homodimer; -0.188 z-score in experiment [1]; -0.206 z-score in experiment [2]; -0.327 z-score with RELB subunit;p50 subunit. For the same sequence, the binding signal with RELB subunit;p52 subunit is -0.463 z-score; in experiment [3], -0.00411 z-score; in experiment [4] it was -0.104 z-score.
As to AGATTCCTCCC, the binding signal is 0.213 z-score with RELARELA (p65 homodimer); -0.426 z-score in the experiment with p50p50 homodimer; -0.138 z-score with p52p52 homodimer; -0.135 z-score in experiment [1]; -0.146 z-score in experiment [2]; -0.305 z-score with RELB subunit;p50 subunit. Also, the binding signal in the experiment with RELB subunit;p52 subunit was -0.191 z-score; in [3], 0.176 z-score; in experiment [4], -0.118 z-score.
In the case of AAAGTGCCCCC, the binding signal with RELARELA (p65 homodimer) worked out at 0.331 z-score; with p50p50 homodimer it was 1.09 z-score; with p52p52 homodimer, 0.518 z-score; in experiment [1], 0.793 z-score; in [2], 0.904 z-score; in the experiment with RELB subunit;p50 subunit it was 0.839 z-score. For the same sequence, the values for the binding signal (with RELB subunit;p52 subunit; in experiment [3]; in [4]) were 1.17 z-score, 0.964 z-score and 0.619 z-score, respectively.
As to AAGAGAGCCCC, the binding signal is -0.68 z-score in the experiment with RELARELA (p65 homodimer); 0.339 z-score with p50p50 homodimer; 0.122 z-score with p52p52 homodimer; 0.109 z-score in experiment [1]; -0.015 z-score in experiment [2]; -0.0342 z-score with RELB subunit;p50 subunit. Further, the binding signal in the experiment with RELB subunit;p52 subunit is -0.125 z-score; in [3], 0.0932 z-score; in [4] it was 0.00397 z-score.
Take GAATATTCCCT: the binding signal with RELARELA (p65 homodimer) came out at 1.37 z-score; with p50p50 homodimer, 1.19 z-score; in the experiment with p52p52 homodimer, 1.3 z-score; in experiment [1] it was 1.24 z-score; in [2], 1.28 z-score; with RELB subunit;p50 subunit, 1.04 z-score. Besides, the binding signal is 1.2 z-score with RELB subunit;p52 subunit, 0.882 z-score in experiment [3] and 1.16 z-score in experiment [4].
As to CGATTAGTCCT, the binding signal with RELARELA (p65 homodimer) is -0.163 z-score; in the experiment with p50p50 homodimer, -1.16 z-score; in the experiment with p52p52 homodimer, -0.532 z-score; in [1] it was -0.961 z-score; in [2], -0.861 z-score; in the experiment with RELB subunit;p50 subunit, -1.12 z-score. For the same sequence, the binding signal is -0.766 z-score with RELB subunit;p52 subunit, -1.1 z-score in [3] and -0.684 z-score in experiment [4].
